Experimental data from the supplement of paper PMC6555819.

Columns and labels:
Experiment in all cases: PBM binding z-score (relative to random genomic background probes); higher = stronger binding; sequences stand for … in GC…GCGATTGACAGCGTAGAATGAAGG
[1] = test system: FXR:RXRa (NR concentration 270 nM, RXRa partner concentration 90 nM)
Outline: (§1)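 Custom Agilent 4×180K protein-binding microarrays carried double-stranded probes, each with a 34-nt variable region. These regions held direct-repeat seeds, single-nucleotide variants, half-site ablations and random human genomic background sequences. Ligand-free nuclear receptor dimers were incubated on the arrays for 1 h, antibodies against each partner (one per run) detected binding, and scanned fluorescence was regression-normalized. Binding z-scores take the random background probes as reference.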

[2] = test system: LXRa homodimer (NR concentration 270 nM)
Outline: as §1

[3] = test system: LXRb homodimer (NR concentration 270 nM)
Outline: as §1

[4] = test system: PPARg:RXRa (NR concentration 180 nM, RXRa partner concentration 90 nM)
Outline: as §1

[5] = test system: PPARg:RXRa 270nM:90nM, anti-RXR (NR concentration 270 nM, RXRa partner concentration 90 nM)
Outline: as §1

[6] = test system: PPARg:RXRa 30nM:10nM, anti-RXR (NR concentration 30 nM, RXRa partner concentration 10 nM)
Outline: as §1

[7] = test system: PPARg:RXRa 90nM:30nM, anti-RXR (NR concentration 90 nM, RXRa partner concentration 30 nM)
Outline: as §1

[8] = test system: PPARg:RXRa DBDmut IVT, anti-RXR (DBD mutation: RXRa K156A/R161A, NR concentration 270 nM, RXRa partner concentration 90 nM)
Outline: as §1

[9] = test system: PPARg:RXRa IVT, anti-PPARg (NR concentration 270 nM, RXRa partner concentration 90 nM)
Outline: as §1

[10] = test system: PPARg DBDmut:RXRa IVT, anti-PPARg (DBD mutation: PPARg1 K132A/R137A, NR concentration 270 nM, RXRa partner concentration 90 nM)
Outline: as §1

[11] = test system: PPARg DBDmut IVT, anti-PPARg (DBD mutation: PPARg1 K132A/R137A, NR concentration 270 nM)
Outline: as §1

[12] = test system: PPARg homodimer (NR concentration 180 nM)
Outline: as §1

[13] = test system: PXR:RXRa (NR concentration 270 nM, RXRa partner concentration 90 nM)
Outline: as §1

[14] = test system: PXR homodimer (NR concentration 270 nM)
Outline: as §1

[15] = test system: RARa:RXR (NR concentration 270 nM, RXRa partner concentration 90 nM)
Outline: as §1

[16] = test system: RARa homodimer (NR concentration 270 nM)
Outline: as §1

[17] = test system: RARb:RXRa (NR concentration 270 nM, RXRa partner concentration 90 nM)
Outline: as §1

[18] = test system: RARb homodimer (NR concentration 270 nM)
Outline: as §1

Sequence | PBM binding z-score [1] | PBM binding z-score [2] | PBM binding z-score [3] | PBM binding z-score [4] | PBM binding z-score [5] | PBM binding z-score [6] | PBM binding z-score [7] | PBM binding z-score [8] | PBM binding z-score [9] | PBM binding z-score [10] | PBM binding z-score [11] | PBM binding z-score [12] | PBM binding z-score [13] | PBM binding z-score [14] | PBM binding z-score [15] | PBM binding z-score [16] | PBM binding z-score [17] | PBM binding z-score [18]
GCATATAGGTAATACAAGGTCAAAGTCCGATTGT | 3.47 | 9.94 | 1.42 | 2.69 | 3.32 | 1.39 | 2.9 | 4.1 | 4.1 | 0.883 | 0.92 | 1.97 | 4.93 | 2.12 | 4.47 | 1.17 | 2.92 | 3.79
CAAACTAGGTCACAAAAGGTCAAAGTCGAATGAC | 7.02 | 7.78 | 3.46 | 10.1 | 8.38 | 6.97 | 8.43 | 8.13 | 8.79 | 3.52 | 2.98 | 6.01 | 6.68 | 3.59 | 7.57 | 3.85 | 5.37 | 5.82
CCTTACGGGTCACTGACAGGTTATAGCGTTTGGA | 5.14 | 0.362 | 0.00055 | 4.5 | 4.32 | 1.5 | 2.78 | 2.91 | 3.67 | -0.0392 | -0.319 | 2.56 | 3.48 | 0.179 | 3.97 | 0.964 | 3.88 | 3.34
TATTCAGGGTCAAAGGCCAGAGTACGAATGTCGA | 7.57 | 5.36 | 5.04 | 8.53 | 7.7 | 6.15 | 7.42 | 2.47 | 5.28 | 4.08 | 6.08 | 3.43 | 4.67 | 0.543 | 6.17 | 1.17 | 4.83 | 3.61
CCTTACGGGTCACGAGGTTGTAGCACGACGAGCG | 6.87 | 0.0323 | -0.413 | 6.48 | 6.12 | 3.32 | 5.08 | 4 | 4.99 | 1.56 | -0.374 | 3.19 | 3.92 | -0.0862 | 5.55 | 0.412 | 4.42 | 3.53
TAGCCTAGGTCATGCGGGCCAATATAGTGTCGGC | 4.22 | 0.473 | -0.31 | 2.39 | 2.44 | 0.146 | 1.26 | 1.58 | 2.94 | -0.152 | -0.18 | 0.69 | 1.64 | -0.334 | 2.13 | -0.396 | 3.67 | 3.15
ACTAGTTGGTCAGCTGAGGTCACACCCAATTCGG | 2.83 | 2.07 | 0.443 | 1.54 | 2.06 | 0.239 | 1.19 | 1.35 | 2.55 | 1.1 | 0.595 | 2.35 | 5.14 | 1.25 | 4.27 | 0.354 | 3.57 | 4.33
CAAACTAGGTCACAGTGGTCAAAGTCCGTGCGTA | 4.01 | 0.593 | -0.0137 | 8.83 | 6.97 | 5.52 | 7.04 | 8.5 | 9.05 | 2.06 | 1.68 | 2.21 | 2.03 | -0.0834 | 2.51 | 0.000573 | 4.08 | 3.62
ACTCGGATGACAAAGGTCAGAGCTACGCCAGTGA | 3.55 | 1.58 | 0.503 | 4.68 | 5.37 | 3.76 | 5.58 | 0.169 | 2.58 | 0.403 | 0.346 | 3.31 | 3.68 | 0.135 | 4.51 | 1.18 | 4.12 | 3.9
CGTCAAACTTCAACTAAGGTAACGTAAAGCACGC | 0.562 | 0.473 | 0.584 | 0.587 | 0.064 | 0.351 | 0.111 | 0.0564 | 0.514 | 0.469 | 0.79 | 0.684 | 0.396 | 0.0401 | 0.922 | 1.05 | 0.391 | 0.665
GCTGCTAGGTCAACTGATGGTCATCTAAAGCTCG | 4.19 | 0.86 | 0.134 | 2.92 | 3.32 | 0.892 | 2.34 | 5.18 | 4.36 | 0.236 | 0.14 | 2.42 | 2.17 | -0.491 | 3.74 | 0.102 | 4.32 | 3.66
AGTCAAAGTTCATCTAGGTAACATAAGATATGCT | 6.39 | 5.61 | 2.08 | 6.9 | 6.54 | 3.85 | 5.76 | 1.1 | 3.9 | 1.75 | 1.67 | 2.88 | 5.28 | 6.9 | 4.2 | 1.96 | 4.94 | 3.71
ATATGTAGGTTAGCTGGGGTCCTTCAGACTAGGC | 0.425 | -0.109 | 0.384 | 2.96 | 2.75 | 0.715 | 1.78 | 6.27 | 5.77 | 1.74 | 2.65 | 1.13 | 1.33 | 0.206 | 2.3 | 0.538 | 0.851 | 0.736
ACTTACGGGTCTACGAGGTTATAGCACGCGTATA | 0.283 | 0.149 | 0.121 | 0.708 | 0.426 | 0.256 | 0.0516 | -0.0713 | 0.458 | 0.196 | 0.723 | 0.507 | 1.03 | 0.544 | 1.28 | 0.676 | 0.688 | 0.753
CCTACTGGGCCAAAAAGGTCATTGATGCCGATAA | 3.46 | 3.19 | -0.142 | 3.35 | 3.98 | 1.41 | 3.38 | 3.88 | 3.76 | -0.582 | -0.854 | 3.07 | 4.63 | 3.96 | 4.97 | 0.857 | 3.97 | 4.43
